The panel holds about 83,000 compounds, 20% with a hit somewhere; the sample as a whole holds those more often.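 96-well plates, one dose, 48 hours. Percent growth reported; active if below 10.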 Activity calls are given as the source filed them.
Key:
Assay in all cases: NCI-60 one-dose screen, 48 h (100 = growth as untreated, 0 = no growth, -100 = all killed)
Details in all cases: 10 µM unless noted
[1] = tested on: SR leukemia
[2] = tested on: RPMI-8226 leukemia
[3] = tested on: OVCAR-8 ovarian
[4] = tested on: OVCAR-5 ovarian
[5] = tested on: OVCAR-4 ovarian
[6] = tested on: SK-OV-3 ovarian
[7] = tested on: IGROV1 ovarian
[8] = tested on: OVCAR-3 ovarian
[9] = tested on: HS 578T breast
[10] = tested on: NCI/ADR-RES ovarian
[11] = tested on: T-47D breast
[12] = tested on: BT-549 breast
[13] = tested on: MDA-MB-435 melanoma
[14] = tested on: SW-620 colon
[15] = tested on: MCF7 breast
[16] = tested on: HCT-116 colon
[17] = tested on: HCC-2998 colon
[18] = tested on: KM12 colon

Measured: growth

COc1cccc(-c2nn(-c3ccccc3)cc2-c2ccnc(-c3cccnc3)c2)c1
inactive: [1] 74.9% | [2] 67.7% | [3] 105% | [4] 95.9% | [5] 82.7% | [6] 104% | [7] 94.8% | [8] 96.8% | [9] 120% | [10] 90.6% | [11] 76.9% | [12] 98.5% | [13] 97.7% | [14] 109% | [15] 87.1% | [16] 85.7% | [17] 96.4% | [18] 94.7%

Cc1ccc(-c2nc(C#N)c(S(=O)(=O)n3nc(C)cc3N)o2)cc1
inactive: [2] 46.5% | [3] 87.2% | [4] 99.8% | [5] 111% | [6] 108% | [7] 80.8% | [8] 54.3% | [9] 103% | [10] 98.5% | [11] 55.2% | [12] 80.4% | [13] 96.2% | [14] 15% | [15] 88.2% | [16] 65.5% | [17] 110% | [18] 92.8%
active: [1] -25.8%

COc1ccc(/C=C/C(=O)c2ccc(-n3cc(CN4CCN(c5cc6c(cc5F)c(=O)c(C(=O)O)cn6C5CC5)CC4)nn3)cc2)cc1
active: [1] -2.25% | [2] -24.4% | [16] -31.3%
inactive: [3] 67.4% | [4] 92.1% | [5] 88% | [6] 76.9% | [7] 26.6% | [8] 39.3% | [9] 52.8% | [10] 90.7% | [11] 78.6% | [12] 65.8% | [13] 22.2% | [14] 32.8% | [15] 13.2% | [17] 44% | [18] 42.6%

C=C1/C(=C\C=C2/CCC[C@]3(C)[C@@H]([C@H](C)CCCC(C)(C)O)CC[C@@H]23)C[C@@H](OC(=O)CBr)C[C@@H]1O
inactive: [3] 57.3% | [4] 84.1% | [5] 62.7% | [6] 108% | [9] 66.6% | [10] 81.2% | [11] 81.7% | [13] 90.4% | [14] 70.7% | [15] 34.9% | [16] 80.9% | [17] 107% | [18] 57.9%
active: [1] -47.3% | [2] -50.7% | [7] -65.5% | [8] -20.1% | [12] -58.1%

CC(C)(C)CC(C)(C)Nc1c(-c2c(O)c3ccccc3oc2=O)nc2sccn12
inactive: [1] 111% | [2] 97.7% | [3] 91% | [4] 97.5% | [5] 111% | [6] 87.2% | [7] 93.2% | [8] 109% | [9] 96.3% | [10] 98.3% | [11] 84.8% | [12] 111% | [13] 104% | [14] 96.9% | [15] 91.7% | [16] 98.2% | [17] 98.5% | [18] 107%

COc1ccc(-n2c(=O)n(-c3ccc(-c4nc5ccc(F)cc5s4)cc3)c(=O)c3cccnc32)cc1
inactive: [1] 104% | [2] 91.6% | [3] 93.1% | [4] 108% | [5] 104% | [6] 86.6% | [7] 90.5% | [8] 106% | [9] 101% | [10] 103% | [11] 73.5% | [12] 99.7% | [13] 102% | [14] 106% | [15] 92.2% | [16] 91.5% | [17] 91.4% | [18] 102%

COc1ccc(Nc2nc(Nc3cc(C)[nH]n3)c3cc(OC)c(OC)cc3n2)cc1
active: [1] 0.87% [20 µM] | [2] -50.4% [20 µM] | [3] -31.2% [20 µM] | [4] -98% [20 µM] | [5] -83.9% [20 µM] | [6] -96.2% [20 µM] | [7] -88.8% [20 µM] | [8] -63.1% [20 µM] | [9] -63.1% [20 µM] | [10] -63.7% [20 µM] | [11] -52.1% [20 µM] | [12] -87.5% [20 µM] | [13] -97.5% [20 µM] | [14] -74.4% [20 µM] | [15] -71.4% [20 µM] | [16] -54.4% [20 µM] | [17] -73.3% [20 µM] | [18] -74% [20 µM]

Nc1nc(Nc2ccc([N+](=O)[O-])cc2O)nc(C(Cl)(Cl)Cl)n1
inactive: [2] 51.1% | [3] 81.6% | [4] 105% | [5] 55.2% | [6] 95.4% | [7] 88% | [8] 55% | [9] 84.3% | [10] 48% | [11] 73.6% | [12] 66.8% | [14] 54.2% | [15] 59.5% | [16] 70.6% | [17] 108% | [18] 49.8%
active: [1] 7.45% | [13] -36.6%

CC(C)c1nc(N(C)S(C)(=O)=O)nc(-c2ccc(F)cc2)c1/C=C/C(=O)C[C@@H](O)CC(=O)O
inactive: [1] 105% | [2] 107% | [3] 94.2% | [4] 106% | [5] 113% | [6] 102% | [7] 105% | [8] 111% | [9] 102% | [10] 107% | [11] 101% | [12] 94.2% | [13] 103% | [14] 108% | [15] 97.2% | [16] 91.1% | [17] 98.2% | [18] 97.1%

C=C(c1ccc(OC)c(/C=C/C(=O)c2cc(OC)c(OC)c(OC)c2)c1)c1cc(OC)c(OC)c(OC)c1
active: [1] 9.47% | [3] 6.59% | [4] -51.3% | [8] -39.8% | [10] -7.33% | [12] 1.8% | [13] -28.1% | [14] -12.4% | [15] 8.83% | [16] -62.4% | [18] -4.59%
inactive: [2] 10.1% | [5] 40% | [6] 38.6% | [7] 15.2% | [9] 96.5% | [11] 17.2% | [17] 11.4%

C=CCOC(=O)C1=C(C)N(CC)C(=O)N(CC)C1c1c(Cl)n(C)c2ccccc12 (stereo not drawn)
inactive: [1] 90.5% | [2] 59.7% | [3] 88% | [4] 89.1% | [5] 88.5% | [6] 103% | [7] 90.9% | [8] 90% | [9] 89.2% | [10] 84.2% | [11] 87.6% | [12] 89.9% | [13] 89.1% | [14] 84.6% | [15] 79% | [16] 85.8% | [17] 78% | [18] 68.6%

Cc1c(C)c2c(c(C)c1OC(=O)CCC(=O)[O-])CCC(C)(CCCCCCCCCCC[P+](c1ccccc1)(c1ccccc1)c1ccccc1)O2 (stereo not drawn)
inactive: [4] 13.5% | [10] 74.3%
active: [1] -25.5% | [2] -47.7% | [3] 3.73% | [5] -1.74% | [6] -27% | [7] -13.1% | [8] -76.4% | [9] -15% | [11] -41.6% | [12] -60.2% | [13] -89% | [14] 9.14% | [15] -28.2% | [16] -9.97% | [17] -70.3% | [18] -87.7%

CN(C)CCCN(CCC1CCCCC1)CCC1CCCCC1
inactive: [2] 23.8% | [3] 81.1% | [4] 83.3% | [5] 71.2% | [6] 97% | [7] 39.7% | [8] 34.6% | [9] 58.1% | [10] 74.4% | [12] 86% | [14] 40.6% | [16] 29% | [18] 12%
active: [1] -35.3% | [11] -37.6% | [13] -33.2% | [15] -24.1% | [17] -88.1%

O=C(Nc1ccc(Cl)cc1)C1=NCCCCN1
inactive: [1] 116% | [2] 96.3% | [3] 91% | [4] 85.6% | [5] 109% | [6] 88.1% | [7] 79.8% | [8] 96.9% | [9] 97.9% | [10] 89.3% | [11] 68.6% | [12] 91.3% | [13] 72.6% | [14] 63.8% | [15] 81.5% | [16] 80% | [17] 96.2% | [18] 71.2%

C#CC#CC#CC#CC#CC#CC#CC#CC[C@@H]1OC[C@H](COC(=O)O[C@@H](C(=O)O[C@H]2C[C@@]3(O)[C@@H](OC(=O)c4ccccc4)[C@@H]4[C@]5(OC(C)=O)CO[C@@H]5C[C@H](O)[C@@]4(C)C(=O)[C@H](OC(C)=O)C(=C2C)C3(C)C)[C@@H](NC(=O)c2ccccc2)c2ccccc2)O1
inactive: [1] 20.5% | [3] 33.8% | [4] 24.3% | [5] 62.9% | [6] 51.7% | [7] 32.6% | [10] 102% | [11] 39.1% | [12] 34.6% | [14] 28.5% | [15] 18% | [16] 12.5% | [17] 19.7%
active: [2] 9.65% | [8] 7.3% | [9] 5.42% | [13] -63.1% | [18] 9.33%

COc1cc(C(=O)/C=C/c2c(-c3cccs3)nc3sc(C)cn23)cc(OC)c1OC
inactive: [4] 56.9% | [5] 14.3% | [6] 12.4% | [17] 20.2%
active: [1] 4.77% | [2] 2.15% | [3] 0.3% | [7] 9.6% | [8] -8.57% | [9] -16.2% | [10] -35.4% | [11] 3.31% | [12] -0.944% | [13] -15.1% | [14] 6.94% | [15] 1.13% | [16] 2.71% | [18] -8.4%

Source: PubChem BioAssay (NCI)
